The list is not random: actives were taken first. Their share in the collection is about 2.4%.
FEN1 inhibitor = inhibitors of human flap endonuclease 1; Potency, µM (highest dose often 114 µM), most hits filed as inhibitors; Recombinant FEN1 flap cleavage, fluorescence, 15 min; P39748; 390,000 compounds, 0.35% hits; also: nearly all actives have a fitted effect of over 65% in size
Target sequence (P39748 whole entry, looked up): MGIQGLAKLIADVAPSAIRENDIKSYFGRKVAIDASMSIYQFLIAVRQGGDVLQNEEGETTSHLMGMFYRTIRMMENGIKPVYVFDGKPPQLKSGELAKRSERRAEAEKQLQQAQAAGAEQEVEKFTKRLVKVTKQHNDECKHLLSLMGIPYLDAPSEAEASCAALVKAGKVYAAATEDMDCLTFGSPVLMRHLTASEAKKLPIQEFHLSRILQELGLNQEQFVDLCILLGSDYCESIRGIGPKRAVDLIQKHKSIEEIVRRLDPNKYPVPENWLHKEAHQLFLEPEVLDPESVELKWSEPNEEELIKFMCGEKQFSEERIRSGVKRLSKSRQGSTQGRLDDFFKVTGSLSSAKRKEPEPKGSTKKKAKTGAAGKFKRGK
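Potency values derive from four-parameter Hill fits of normalized qHTS data. The reaction used 10 nM FEN1 preincubated 15 min at room temperature with compound, then 50 nM DNA substrate, read at 0 and 15 min.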
Pol kappa inh = inhibitors of human DNA polymerase kappa; Q9UBT6; purified Pol kappa, fluorescent DNA synthesis assay, 10 min; Potency, µM (titrated, usually from 107 µM), most hits filed as inhibitors; 400,000 compounds, 0.53% hits; AID 588579
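Fluorescent qHTS in 1536-well format: enzyme (10 nM) and compound sat 15 min at room temperature before 50 nM substrate (final) was added. Signal taken at 0 and 10 min; no-enzyme buffer wells were negative controls.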
WRN inhibitor = WRN helicase (human) inhibition | Q14191 | WRN helicase unwinding, fluorescent forked duplex, kinetic | Potency, µM (highest dose often 114 µM), most hits filed as inhibitors | 360,000 compounds, 0.46% hits; also: nearly all actives have a fitted effect of over 55% in size
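Screening of the MLSMR collection measured strand separation of a quenched forked DNA duplex (100 nM) by 20 nM WRN with 2 mM ATP, all final. Compounds were preincubated with enzyme 15 min at room temperature.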
Pol beta inh = DNA polymerase beta (human) inhibition. 340,000 compounds, 1.3% hits. P06746. Pol beta primer extension/strand displacement, fluorescence kinetic. Potency, µM (highest dose often 114 µM), most hits filed as inhibitors
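Curves were derived by four-parameter Hill fits of normalized qHTS data. The kinetic fluorescent primer-extension read was taken at 0 and 10 min after 50 nM substrate, following a 15 min room-temperature preincubation of 10 nM enzyme with compounds.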
POLH inh = inhibitors of human DNA polymerase eta; 390,000 compounds, 1.2% hits; recombinant Pol eta, fluorescent DNA replication assay; Potency, µM (highest dose often 114 µM), hits mostly inhibitors; Q9Y253
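Fluorescent replication assay: 50 nM final substrate added after a 15 min room-temperature compound preincubation with 10 nM enzyme. Signal taken at 0 min and again at 10 min.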
POLI inh = blocks human DNA polymerase iota activity; Q9UNA4; Pol iota fluorescent replication assay, 10 min; Potency, µM (top dose mostly 115 µM), hits mostly inhibitors; 390,000 compounds, 1% hits; AID 588590
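Fluorescent replication assay read twice, at 0 min and 10 min after adding 50 nM (final) substrate. Enzyme (10 nM) and compounds were first incubated 15 min at room temperature; enzyme-free buffer wells were negative controls.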
Of the large screens only hits and unclear results are named; the others gave an inactive call. Calls follow the shape of the dose curve; as a rule, active = well fitted curve in the direction sought with a large enough effect; inconclusive = small, poorly fitted or top-dose-only effect, or another doubt; inactive = no such curve, though single readings can be large; an effect the other way counts as inactive or inconclusive.

CS(=O)(=O)c1nc(-c2ccc(F)cc2)cc(C(F)(F)F)n1	POLI inh inconclusive
CN(C)N=Nc1ccc(S(N)(=O)=O)cc1	none
COc1ccccc1NC(=O)Cn1cc(S(=O)(=O)Cc2ccccc2)c2ccccc21	Pol beta inh inconclusive, POLH inh 79µM (no result: WRN inhibitor)
CC(=O)OCC(CO)OC(C)=O (stereo not given) (tested in a mixture with another compound)	none (no result: FEN1 inhibitor, WRN inhibitor, Pol beta inh, POLH inh, POLI inh)
O=C1/C(=C\c2ccc(O)c(O)c2)SC(=S)N1Cc1ccccc1	FEN1 inhibitor inconclusive, WRN inhibitor 11µM, Pol beta inh inconclusive, POLI inh 22µM
COc1ccc(S(=O)(=O)NC(C)C(=O)NCc2ccncc2)cc1C (stereo not given)	none
O=C1Nc2ccccc2C(=O)C1(Cl)Cc1ccccc1 (stereo not given)	WRN inhibitor 44.7µM, POLI inh inconclusive
Fc1ccc(C(c2ccc(F)cc2)N2CCN(CC=Cc3ccccc3)CC2)cc1	none (no result: FEN1 inhibitor, WRN inhibitor, Pol beta inh, POLH inh, POLI inh)
CC(=O)NCCNC(=O)c1ccc(Cn2c(=O)[nH]c3ccsc3c2=O)cc1	none
O=C(N/N=C/C=C/c1ccco1)C(O)c1ccccc1 (stereo not given)	Pol kappa inh inconclusive, POLH inh 50µM, POLI inh 13µM (no result: Pol beta inh)
COc1ccc2c(C)cc(SCC(=O)c3ccc4c(c3)OCO4)nc2c1	Pol beta inh 50µM
C=CCn1c(COc2cccc(C)c2)nnc1SCC(=O)NC(=O)NCc1ccco1	Pol kappa inh inconclusive, Pol beta inh 20µM, POLH inh inconclusive, POLI inh 71µM
COCCn1c(C)cc(C(=O)CSc2cc(C)c3ccc(OC)cc3n2)c1C	none
CCOc1ccc2nc(Cl)c(C3CC(c4ccc(C)cc4)=NN3C(=O)CCCC(=O)O)cc2c1 (stereo not given)	Pol beta inh 22µM, POLH inh inconclusive (no result: WRN inhibitor)
CC(=O)c1cccc(NC(=O)COc2ccccc2C(=O)Nc2ccccc2)c1	none (no result: WRN inhibitor, Pol beta inh, POLH inh)
COc1ccc(-c2coc3cc(O)ccc3c2=O)c(O)c1O	Pol kappa inh 1.8µM (no result: FEN1 inhibitor, WRN inhibitor, Pol beta inh, POLH inh, POLI inh)
CC(=C\c1ccccc1)/C=C1/SC(=O)N(CCCC(=O)Nc2ccc(C(=O)O)cc2)C1=O	none
COCCCn1c(SCC(=O)OC2CCCCC2)nnc1-c1ccco1	none
Cc1cccc(NC(=O)NNC(=O)c2cc3ccccc3cc2O)c1C	Pol kappa inh inconclusive, Pol beta inh 35µM, POLI inh 50µM
O=C(OCC1OC(OC(=O)c2cc(O)c(O)c(OC(=O)c3cc(O)c(O)c(O)c3)c2)[C@@H](OC(=O)c2cc(O)c(O)c(OC(=O)c3cc(O)c(O)c(O)c3)c2)C(OC(=O)c2cc(O)c(O)c(OC(=O)c3cc(O)c(O)c(O)c3)c2)C1OC(=O)c1cc(O)c(O)c(OC(=O)c2cc(O)c(O)c(O)c2)c1)c1cc(O)c(O)c(OC(=O)c2cc(O)c(O)c(O)c2)c1 (stereo not given in full)	Pol kappa inh 0.006µM (no result: FEN1 inhibitor, WRN inhibitor, Pol beta inh, POLH inh, POLI inh)
COc1cc(O)ccc1C(C)=O	none (no result: FEN1 inhibitor, WRN inhibitor, Pol beta inh, POLH inh, POLI inh)
Cc1ccc2c(c1)N(CC(=O)NCc1ccccc1Br)C(=O)c1cccnc1O2	none (no result: WRN inhibitor)
COc1ccc(Nc2nn3c(=O)c4cc5c(cc4nc3s2)OCO5)c(OC)c1	Pol beta inh 3.5µM, POLH inh inconclusive (no result: WRN inhibitor)
COCCNC(=O)CSc1nc(-c2cc(OC)c(OC)c(OC)c2)[nH]c1-c1ccc(Cl)cc1	FEN1 inhibitor inconclusive, Pol beta inh inconclusive (no result: WRN inhibitor)
O=C(CSc1nnc(-c2cnccn2)n1Cc1ccco1)c1ccccc1	none
N/C(=N\OC(=O)c1ccc(F)cc1)c1nonc1N	none
Cc1ccc(NC(=O)CSC(N)=O)cc1Cl	POLI inh 12.6µM
Cc1ccc(-c2ccc(=O)n(CC(=O)NCc3ccco3)n2)cc1	none
Cc1c(F)cccc1Cn1cnc2c(cnn2C(C)(C)C)c1=O	none (no result: WRN inhibitor, Pol beta inh, POLH inh)
